Assay results as given in PubChem BioAssay AID1053143 (Broad Institute, 2014).
The whole screen tested about 3,400 compounds, of which about 120 (3.5%) were called active. How the calls were made is not given here. The list is a sample of the results. Results with a measured potency or affinity are listed apart.

Test: viability loss in HepG2 hepatoma cells – cell-based, ATP luminescence, cherry-pick, activator set 2, cytotoxicity control, dose response (AID 1053143)
Settings: CellTiter-Glo ATP luminescence, 72 h; series mostly up to 26 µM

| SMILES | activity change, negative = cytotoxicity |
| --- | --- |
| COc1cc(Cl)ccc1OCc1cc(C(=O)NC(C)Cc2cnccn2)no1 (stereo not given) | inactive |
| Cc1ccc(NC(=O)Nc2cccc(C)n2)c(C)c1 | inactive |
| Oc1cccc(Nc2nc(O)c(/C=C3\C=Nc4ccccc43)s2)c1 | inactive |
| COc1ccc(-c2csc(N(CC3CCCO3)C(=O)c3ccc(C)cc3)n2)cc1 (stereo not given) | inactive |
| CC(C)CN1CCC(=O)N(CCSc2ccccc2)CC1 | inactive |
| Clc1ccc(/C=N/Nc2ccccn2)cc1 | inactive |
| O=[N+]([O-])c1ccc(NN=Cc2ccc(O)cc2)nc1 | inactive |
| COc1ccc(N2CCN(c3ccc(NC(=O)/C=C\C(=O)O)cc3)CC2)cc1 | inactive |
| COC(=O)c1sc(-c2ccc(C(C)(C)C)cc2)cc1NC(=O)c1ccccc1C(=O)O | inactive |
| CC1CCC(C(C)C)C(=O)/C1=C/c1ccc(N)cc1 (stereo not given) | inactive |
| Cn1c(=NN=Cc2ccccc2OCCO)sc2ccccc21 | inactive |
| COc1ccc(-c2cn(Cc3ccc(C(N)=O)cc3)c(-c3ccncc3)n2)cc1 | inactive |
| COc1ncccc1-c1nnn(-c2ccc(C)cc2)n1 | inactive |
| COc1ncccc1-c1nnn(-c2ccccc2)n1 | inactive |
| CCCCn1c(SCC2CCCCO2)nc2cc(S(N)(=O)=O)ccc21 (stereo not given) | inactive |
| O=C(Cn1nnc2ccccc21)c1ccc(Cl)cc1 | inactive |
| c1ccc(-n2ncc3c(NCCN4CCOCC4)ncnc32)cc1 | inactive |
| Cn1c(=O)c(C(=O)NCC2CCCO2)c(O)c2ccccc21 (stereo not given) | inactive |

| SMILES | activity change, negative = cytotoxicity |
| --- | --- |
| COc1ccccc1C(=O)Nc1nnc(SCC(=O)NCC2CCCO2)s1 (stereo not given) | inactive |
| CC1(c2ccccn2)Nc2ccccc2-c2nc3ccccc3n21 (stereo not given) | inactive |
| NC(=O)c1ccccc1NC(=O)/C=C/c1ccccc1 | inactive |
| Cc1cccc(Cc2cnc(NC(=O)c3ccc(C)o3)s2)c1 | inactive |
| O=C(Nc1nccs1)c1ccc(-c2ccc(F)cc2)o1 | inactive |
| COC(=O)c1c(NC(=O)c2ccc(C)o2)sc2c1CCCCC2 | inactive |
| Cc1ccc(C(=O)Nc2nc3c(s2)CCCC3)o1 | inactive |
| CCCCN(C(=O)Cc1cccs1)c1nnc(-c2cccnc2)s1 | inactive |
| O=C(NCCc1ccc(Cl)cc1)c1ccc2c(c1)OCO2 | inactive |
| Cc1cccc(OCC(=O)Nc2nccs2)c1C | inactive |
| CC(C)(C)NC(=O)Nc1ccc(Br)cc1 | inactive |
| O=C1c2ccncc2C(=O)N1CNc1ccc(Cl)cc1 | inactive |
| O=C(Cc1nc2ccccc2[nH]c1=O)c1ccc(Cl)cc1 | inactive |
| O=C(O)c1ccc(/C=C(\c2nc3ccccc3[nH]2)c2nc3ccccc3s2)cc1 | inactive |
| CCc1cc(C(=O)COc2ccc(F)cc2)c(O)cc1O | inactive |
| CN(C)c1ccnc2sc(C(=O)c3ccccc3)c(N)c12 | inactive |
| CC1(C)Cc2c(c(N3CCOCC3)nc3sc(C(=O)Nc4ccccc4)c(N)c23)CO1 | inactive |
